Source: PubChem BioAssay (NCI)
This is part of a sample that, as a whole, favours compounds with a hit. Of some 83,000 tested, about 20% had one in any assay.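 Method: cells in 96-well plates; compound added at one concentration; 48 h incubation; percent growth measured; values under 10 scored active.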 Unmarked numbers belong to inactive results. The source made the active and inactive calls.

Legend:
Assay in all cases: NCI-60 one-dose screen, 48 h (100 = growth as untreated, 0 = no growth, -100 = all killed)
[1] = test system: HCT-15 colon; conditions: 10 µM unless noted
[2] = test system: HT29 colon; conditions: 10 µM unless noted
[3] = test system: SNB-75 CNS; conditions: 10 µM unless noted
[4] = test system: SNB-19 CNS; conditions: 10 µM unless noted
[5] = test system: U251 CNS; conditions: 10 µM unless noted
[6] = test system: PC-3 prostate; conditions: 10 µM unless noted
[7] = test system: SK-MEL-5 melanoma; conditions: 10 µM unless noted
[8] = test system: UACC-62 melanoma; conditions: 10 µM unless noted
[9] = test system: LOX IMVI melanoma; conditions: 10 µM unless noted
[10] = test system: SK-MEL-28 melanoma; conditions: 10 µM unless noted
[11] = test system: EKVX NSCLC; conditions: 10 µM
[12] = test system: SN12C renal; conditions: 10 µM unless noted
[13] = test system: ACHN renal; conditions: 10 µM unless noted
[14] = test system: CAKI-1 renal; conditions: 10 µM unless noted
[15] = test system: A498 renal; conditions: 10 µM unless noted
[16] = test system: MOLT-4 leukemia; conditions: 10 µM unless noted
[17] = test system: SK-MEL-2 melanoma; conditions: 10 µM unless noted
[18] = test system: UO-31 renal; conditions: 10 µM unless noted
[19] = test system: TK-10 renal; conditions: 10 µM unless noted
[20] = test system: CCRF-CEM leukemia; conditions: 10 µM

Structure (SMILES)	growth [1]	growth [2]	growth [3]	growth [4]	growth [5]	growth [6]	growth [7]	growth [8]	growth [9]	growth [10]	growth [11]	growth [12]	growth [13]	growth [14]	growth [15]	growth [16]	growth [17] [%]	growth [18] [%]	growth [19]	growth [20]
NCCCOc1cc2ccccc2cc1C(=O)Nc1ccc(Cl)cc1OC(=O)c1cc2ccccc2cc1OCCCN	-82.2% (active)	-94.9% (active)	-86.5% (active)	-61.5% (active)	-93.6% (active)	-93% (active)	-96.1% (active)	-71.1% (active)	-86.7% (active)	-89.3% (active)	-53.7% (active)	-41.2% (active)	-96.7% (active)	-75.7% (active)	-96.1% (active)	-17% (active)				
O=C1NCCN1/N=C/c1c(Cl)nc2n1CCS2	101%	108%	101%	108%	86.1%	76.3%	132%	135%		107%	111%	140%	108%	98.7%	156%	96.6%	70.2	58.6	116%	-62.2% (active)
O=Nc1ccc(O)c2ccccc12	23.6%	1.37% (active)	-64.5% (active)	57.8%	-14% (active)	-10.5% (active)	-97.4% (active)	15.8%	-1.33% (active)	13.3%	32.7%	-50.1% (active)	19.9%	14.1%	118%	59.3%		38	5.45% (active)	5.22% (active)
CC(O)CCC(C)[N+](=O)[O-] (stereo unspecified)	102%	113%	83.3%	99.9%	99.2%	102%	102%	95.4%	100%	98.3%			109%	104%	105%	102%	109	93.5	104%	102%
COc1cc(/C(=C2/O[C@@H]([C@H]3COC(C)(C)O3)[C@H]3OC(C)(C)O[C@@H]23)c2ccc3c(c2)OCO3)cc(OC)c1OC	91.3%	68.4%	51.8%	75.7%	47.1%	82.9%	71.2%	76.1%	47%		74.3%	59.9%	26.4%	68.6%		106%			70.7%	93.1%
CC(C)(C)OC(=O)N1C/C(=C\c2ccccc2)C(=O)/C(=C/c2ccccc2)C1	96.5%	94.1%	74.9%	91.2%	90.5%	81%	108%	84%		107%	97.7%	93.5%	106%	84.8%	101%	71.8%	94.2	71.9	102%	76.4%
CC(=O)Nc1ccc(CC#N)cc1Br	105%	104%	91%	103%	104%	95.6%		99.6%	106%	114%	112%	107%	109%	96.5%	79.9%	118%	106	95	96.4%	107%
